Assay outcomes: PubChem, ICCB-Longwood Screening Facility, Harvard Medical School
Compounds with a hit are over-represented: about 0.52% of the library has one in this group of screens.
Sa growth 42C: S. aureus growth inhibition at 42 and 30 °C, primary screen, LtaS inhibitor project, RN4220, two temperatures; OD600, 20 h, 42 °C; active compounds read low; relative growth, % (no concentration beside the values); actives 0.53% (n = 170,000);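 active = relative growth at most 50% at the other temperature and 20+ points below 30 °C, or under 10% at both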
Sa helicase inh: inhibitors of S. aureus replicative helicase, primary screen, biochemical, fluorescence unwinding readout; replicative DNA helicase (DnaC/DnaB), Staphylococcus aureus; purified S. aureus helicase, fluorescence unwinding assay; inhibition, % (no concentration beside the values); actives 0.05% (n = 120,000); AID 485395, 2010; in the data active = inhibition above about 25%, passing the limit was not always enough;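 also: 0% = mean of negative control wells and 100% = mean of positive control wells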
The depositor's hits bear a star; · = no result shown.

SMILES	Sa growth 42C	Sa helicase inh
CC(=O)NCCSc1nnnn1-c1ccccc1	92	5
CCN(C(=O)Cc1c(C(=O)O)[nH]c2ccc(Cl)cc12)c1ccc(C)c(C)c1	80	6
Nc1ccccc1NCCc1ccccc1	9.1*	-75
CCn1c2ccccc2c2cc(C(N)=O)ccc21	86	10
Fc1ccc(Nc2nc3nonc3nc2Nc2ccccc2F)cc1	-0.6*	17
Brc1ccccc1-c1nc2ccccc2c2nc3ccccc3n12	111	9
COc1ccc(OCC(O)Cn2c(=N)n(CCN3CCCCC3)c3ccccc32)cc1 (stereo not given)	118	·
Cc1[nH]c2ccccc2c1C(c1cccs1)N1CCN(c2ccccc2)CC1 (stereo not given)	0.0*	19
N#C/C(=N\Nc1cc(C(=O)O)cc(C(=O)O)c1)C(=O)c1ccccc1	94	-3
Cn1nnnc1SCCC(=O)Nc1ccccc1	92	2
Cc1cc(NC(=O)c2ccccc2)nc2c1c(=O)oc1ccccc12	·	-5
CN1C(=O)c2ccccc2N(C)C1c1ccc(F)cc1 (stereo not given)	116	10
O=C1c2ccccc2C(=O)c2c1oc1c3c(ccc21)OCN(CCCn1ccnc1)C3	5.8*	24
C=C(C)[C@@H]1Cc2cc3ccc(=O)oc3cc2O1	79	0
COc1ccc(-c2cn3c(n2)CCC3)cc1	97	-14
O=C(OCc1ccccc1Cl)c1ccc2c(=O)n3c(nc2c1)CCC3	84	14
Cc1ccc(-c2nnc(N3CCNC(=O)C3)c3ccccc23)cc1	91	-3
CCn1cc(C(=O)O)c(=O)c2cc(F)c(F)cc21	85	8
CSCc1nnc(NC(=O)c2ccc(S(=O)(=O)N(CC(C)C)CC(C)C)cc2)o1	-0.4*	4
COc1cc(OC)cc(-c2nnc(NC(=O)c3ccc(S(=O)(=O)N(C)c4ccccc4)cc3)o2)c1	-0.1*	4
CCc1ccc(OCC(O)CN)cc1 (stereo not given)	98	-2
O=c1ccsn1Cc1ccccc1	-0.8*	26
CC1CN(Cc2cc(Cl)c3cccnc3c2O)CC(C)O1 (stereo not given)	0.6*	1
COc1cccc2sc(Nc3sc4c(c3C(N)=O)CCCC4)nc12	1.1*	-2
CCc1cccc2c(CC(=O)O)c(C)[nH]c12	98	5
SMILES	Sa growth 42C	Sa helicase inh
CO/N=C(\C(=O)N[C@@H]1C(=O)N2C(C(=O)O)=C(COC(C)=O)CS[C@H]12)c1csc(N)n1	-0.8*	·
O=C(O)c1ccccc1NS(=O)(=O)c1ccccc1	120	13
O=S(=O)(Nc1ccccc1Cl)c1ccc2[nH]c(=S)oc2c1	83	16
Cc1cc(C(=O)Nc2ccc(Cl)cc2)c2c(C)nn(-c3ccccc3)c2n1	105	·
C=CCn1c(O)c(N=O)c2ccccc21	76	6
O=C(NCCCN1CCCC1)C(Cc1ccccc1)N1Cc2ccccc2C1=O (stereo not given)	102	-30
CC(C)(C)OC(=O)N1CC2C(C1)C2NC(=O)c1nsc(Cl)c1Cl (stereo not given)	117	17
CCOC(NC(=O)Nc1ccc(Br)cc1)(C(F)(F)F)C(F)(F)F	-0.7*	·
CCN(C(C)=O)c1ccccc1C	106	4
N#Cc1cccc(CSc2nc(NC3CC3)c3ccccc3n2)c1	91	9
NC(=O)N/N=C/c1cn(-c2ccccc2)nc1-c1ccccc1	83	-5
CCOc1cccc(OCC)c2c(C)nc(C)c1-2	105	7
Cc1ccc(C(=O)NCC(=O)NC2CCCCC2)cc1	·	-22
CCC1(c2cccc(OC(=O)Nc3ccc(OC(F)(F)F)cc3)c2)CCCCN(C)C1=O (stereo not given)	4.2*	·
COc1ccc(CNC(=S)N2CCCC(C(F)(F)F)C2)cc1 (stereo not given)	88	1
OC(c1ccccc1)c1ccc2c(c1)c1c3n2CCNC3CCC1 (stereo not given)	87	-2
C=CCSc1nnc(-c2ccc(C(C)(C)C)cc2)n1Cc1ccco1	8.7*	7
CC(=O)OC1CCC2CC1CCC2OC(C)=O (stereo not given)	110	7
CCOC(=O)c1cccc2c1-c1ccccc1/C2=N/O	44*	4
CCN(CC)C(=O)Oc1ccccc1	114	9
COc1ccc(S(=O)(=O)N(CC(=O)O)C2CCCCC2)cc1OC	94	5
CCC[C@@H]1C[C@@H](C(=O)N[C@@H]([C@H]2O[C@H](SC)[C@H](O)[C@@H](O)[C@H]2O)[C@H](C)Cl)N(C)C1	-0.8*	·
CCOC(=O)c1c(-c2c(Cl)cccc2Cl)noc1N	104	·
O=C1c2ccccc2-c2nc3ccccc3nc21	5.6*	42
CNc1nc2ccccc2[nH]1	108	-26
SMILES	Sa growth 42C	Sa helicase inh
COc1ccc(CCNC(=O)c2cc(C)nc3c2c(C)nn3-c2ccccc2)cc1OC	101	·
Cc1ccc2nncc(N3CCN(c4ccccc4F)CC3)c2c1	93	2
C=CCN(CC=C)S(=O)(=O)c1ccc(C(=O)Nc2nnc(-c3cc(C)ccc3C)o2)cc1	1.7*	2
c1ccc(-c2c(-c3ccccc3)n(Cc3ccco3)c3ncnc(NCCCn4ccnc4)c23)cc1	0.1*	-19
CC1COc2c(N3CCN(C)CC3)c(F)cc3c(=O)c(C(=O)N4CCN(S(=O)(=O)c5ccccc5)CC4)cn1c23 (stereo not given)	90	-9
O=C1OC(c2ccccc2)=C/C1=C/c1ccccc1	-0.6*	·
CC1CN(c2ccccc2OC(=O)Nc2ccc(OC(F)(F)F)cc2)CC(C)O1 (stereo not given)	3.0*	·
Cc1ccccc1Cn1nnc2c(=O)[nH]c(C3CCN(C(=O)c4ccccc4Cl)CC3)nc21	12	·
Cc1ccccc1OC(=O)c1ccc2ncsc2c1	96	-6
CCCN(CCC)C(=O)C1CCCN1/C=C/C(=O)C(F)(F)F (stereo not given)	88	-16
COc1ccc(-c2nnn(CC(=O)N(c3ccccc3)C(C(=O)NC3CCCC3)c3ccco3)n2)cc1 (stereo not given)	48*	17
O=C1C(=Cc2ccc(F)cc2)C(=O)c2ccccc21	102	·
CC(=O)N1CCN(c2ccccc2NC(=S)NC(=O)CC(C)C)CC1	99	7
CCS(=O)(=O)c1ncc(Cl)c(C(=O)NCc2ccccc2)n1	66	·
Cc1nc2ccc(NS(=O)(=O)c3ccccc3C(F)(F)F)cc2o1	97	·
N#Cc1c(N)[nH]c(=S)c(C(N)=O)c1-c1cccc(Br)c1	0.3*	16
S=c1nc2ccccc2c2nc(COc3ccccc3Br)[nH]n12	0.6*	-13
COc1cccc2c1C(=O)c1c(O)c3c(c(O)c1C2=O)C[C@@](O)(C(C)=O)C[C@@H]3O[C@H]1C[C@H](N)[C@H](O)[C@H](C)O1	18	·
CC(=O)On1cc(F)c(=O)[nH]c1=O	0.7*	2
Cc1ccc(Nc2ssc(=O)c2Cl)cc1C	88	-5
Cc1cccc(NS(=O)(=O)c2ccc3c(c2)oc(=O)n3C)c1	107	9
O=C(CC1CCCC1)Nc1c(C(=O)Nc2ccccc2)oc2ccccc12	95	6
CN(C1CCCCC1)S(=O)(=O)c1ccc(C(=O)Nc2nnc(-c3cccnc3)o2)cc1	2.3*	8
O=C(O)CCCc1nc2ccccc2s1	97	6
